In one assay the target is POU1 (OCT1 POU domain) (human, UniProt P14859 260-458). The assay is described as follows: EMSA-SELEX-seq; no BOB1; 20 mM Tris-HCl pH 7.6, 140 mM NaCl, 10% glycerol, 0.5 mM EDTA, 0.05% Triton X-100, 0.1 mg/mL BSA, 0.1 mg/mL poly(dI-dC), 5 mM DTT, room temperature, 20 min; high values mean tight binding. The note with it: protein: recombinant; dsDNA, one strand shown. The method in brief: (§1)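 Binding preference is reported as the percentage of sequenced 8-mers that match a motif pattern. Tagged POU-domain proteins were made in E. coli BL21, purified under denaturing conditions and renatured. A 30 ng portion was combined with 300 ng of a PCR-amplified double-stranded random 35-nt library, with or without 28 ng coactivator protein, in 20 μL Tris–HCl pH 7.6 binding buffer for 20 min at RT. Complex bands were excised from native 6% PAGE, eluted and PCR-amplified over four rounds before Illumina sequencing.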
POU1 (OCT1 POU domain), sequence (P14859 260-458): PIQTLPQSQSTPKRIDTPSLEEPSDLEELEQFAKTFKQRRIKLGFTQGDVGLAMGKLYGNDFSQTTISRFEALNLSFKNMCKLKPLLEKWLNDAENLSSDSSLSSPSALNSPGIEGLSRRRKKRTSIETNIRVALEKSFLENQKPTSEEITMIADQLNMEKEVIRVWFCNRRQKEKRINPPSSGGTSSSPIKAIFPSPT

For a further assay, the target named is T1, POU2 (OCT2 POU domain) (human, UniProt P09086 175-386).
T1 sequence: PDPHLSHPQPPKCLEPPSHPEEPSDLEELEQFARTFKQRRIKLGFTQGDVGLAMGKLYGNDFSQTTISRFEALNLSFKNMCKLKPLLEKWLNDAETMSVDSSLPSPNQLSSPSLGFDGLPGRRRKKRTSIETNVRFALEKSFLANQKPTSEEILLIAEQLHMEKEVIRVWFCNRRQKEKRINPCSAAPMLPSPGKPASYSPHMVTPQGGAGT
Described as above. The conditions noted are these: protein: recombinant; dsDNA, one strand shown. In short, it runs like this:
as §1

For assay [1], the target named is POU1 (OCT1 POU domain);BOB1 (OBF1, OCA-B) (human;human, UniProt P14859;Q16633 260-458;1-256, |). Kind of assay: EMSA-SELEX-seq; with BOB1 (ternary complex band); 20 mM Tris-HCl pH 7.6, 140 mM NaCl, 10% glycerol, 0.5 mM EDTA, 0.05% Triton X-100, 0.1 mg/mL BSA, 0.1 mg/mL poly(dI-dC), 5 mM DTT, room temperature, 20 min; high values mean tight binding. The note with it: protein: recombinant;recombinant; copies: 1;1; dsDNA, one strand shown. The method in brief: as §1
Background: A gel shift assay detects complexes by their altered migration in electrophoresis.

The target in assay [2] is T2, POU2 (OCT2 POU domain);BOB1 (OBF1, OCA-B) (human;human, UniProt P09086;Q16633 175-386;1-256, |).
T2 sequence 1: T1 sequence
T2 sequence 2: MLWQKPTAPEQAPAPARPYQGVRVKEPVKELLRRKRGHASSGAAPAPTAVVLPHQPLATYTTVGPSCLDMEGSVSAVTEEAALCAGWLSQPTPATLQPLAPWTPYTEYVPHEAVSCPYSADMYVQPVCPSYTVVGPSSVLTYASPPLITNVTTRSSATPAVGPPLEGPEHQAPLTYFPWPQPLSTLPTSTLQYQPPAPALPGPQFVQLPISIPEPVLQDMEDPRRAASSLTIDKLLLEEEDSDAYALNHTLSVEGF
The description is as above. The conditions noted are these: protein: recombinant;recombinant; copies: 1;1; dsDNA, one strand shown. In short, it runs like this:
as §1

Turning to ACAATAAG, the binding signal is 0.0339 % of ANNNNAAN 8-mers with POU1 (OCT1 POU domain), 0.042 % of ANNNNAAN 8-mers with POU2 (OCT2 POU domain), 0.0375 % of ANNNNAAN 8-mers in assay [1] and 0.0396 % of ANNNNAAN 8-mers in assay [2].
The corresponding values for AATTCAAC are 0.069 % of ANNNNAAN 8-mers, 0.0708 % of ANNNNAAN 8-mers, 0.0589 % of ANNNNAAN 8-mers and 0.0512 % of ANNNNAAN 8-mers.
The corresponding values for ACCAAAAT are 0.0446 % of ANNNNAAN 8-mers, 0.0397 % of ANNNNAAN 8-mers, 0.055 % of ANNNNAAN 8-mers and 0.0537 % of ANNNNAAN 8-mers.
For ATTATAAT, the binding signal in the assay with POU1 (OCT1 POU domain) was 0.94 % of ANNNNAAN 8-mers; in the assay with POU2 (OCT2 POU domain), 1.04 % of ANNNNAAN 8-mers; in assay [1], 0.163 % of ANNNNAAN 8-mers; in assay [2], 0.207 % of ANNNNAAN 8-mers.
The corresponding values for ATACGAAA are 0.0698 % of ANNNNAAN 8-mers, 0.0777 % of ANNNNAAN 8-mers, 0.0698 % of ANNNNAAN 8-mers and 0.0693 % of ANNNNAAN 8-mers.
In the case of AAAGAAAG, the binding signal in the assay with POU1 (OCT1 POU domain) was 0.0679 % of ANNNNAAN 8-mers; in the assay with POU2 (OCT2 POU domain), 0.0719 % of ANNNNAAN 8-mers; in assay [1], 0.08 % of ANNNNAAN 8-mers; in assay [2], 0.0619 % of ANNNNAAN 8-mers.
Consider ATAAGAAC, for which the binding signal was 0.0362 % of ANNNNAAN 8-mers with POU1 (OCT1 POU domain), 0.0518 % of ANNNNAAN 8-mers in the assay with POU2 (OCT2 POU domain), 0.0332 % of ANNNNAAN 8-mers in assay [1] and 0.0438 % of ANNNNAAN 8-mers in assay [2].
For AGATTAAA, the binding signal was 0.105 % of ANNNNAAN 8-mers in the assay with POU1 (OCT1 POU domain), 0.11 % of ANNNNAAN 8-mers in the assay with POU2 (OCT2 POU domain), 0.0648 % of ANNNNAAN 8-mers in assay [1] and 0.071 % of ANNNNAAN 8-mers in assay [2].
As for AACCGAAC, the binding signal is 0.013 % of ANNNNAAN 8-mers with POU1 (OCT1 POU domain), 0.0173 % of ANNNNAAN 8-mers with POU2 (OCT2 POU domain), 0.0117 % of ANNNNAAN 8-mers in assay [1] and 0.0198 % of ANNNNAAN 8-mers in assay [2].
For the sequence ATAGGAAC, the binding signal in the assay with POU1 (OCT1 POU domain) is 0.0339 % of ANNNNAAN 8-mers; in the assay with POU2 (OCT2 POU domain) it was 0.0449 % of ANNNNAAN 8-mers; in assay [1], 0.0375 % of ANNNNAAN 8-mers; in assay [2] it was 0.0545 % of ANNNNAAN 8-mers.
Consider AGAAAAAA, for which the binding signal with POU1 (OCT1 POU domain) is 0.0767 % of ANNNNAAN 8-mers; with POU2 (OCT2 POU domain) it was 0.0857 % of ANNNNAAN 8-mers; in assay [1], 0.0812 % of ANNNNAAN 8-mers; in assay [2] it was 0.0561 % of ANNNNAAN 8-mers.
Take AGCATAAT: the binding signal in the assay with POU1 (OCT1 POU domain) is 0.269 % of ANNNNAAN 8-mers; with POU2 (OCT2 POU domain) it was 0.277 % of ANNNNAAN 8-mers; in assay [1] it was 0.0757 % of ANNNNAAN 8-mers; in assay [2], 0.106 % of ANNNNAAN 8-mers.
Regarding AGGCCAAA, the binding signal with POU1 (OCT1 POU domain) is 0.029 % of ANNNNAAN 8-mers; with POU2 (OCT2 POU domain), 0.027 % of ANNNNAAN 8-mers; in assay [1], 0.0242 % of ANNNNAAN 8-mers; in assay [2] it was 0.0281 % of ANNNNAAN 8-mers.
With AAAATAAT, the binding signal in the assay with POU1 (OCT1 POU domain) was 0.178 % of ANNNNAAN 8-mers; with POU2 (OCT2 POU domain) it was 0.212 % of ANNNNAAN 8-mers; in assay [1], 0.153 % of ANNNNAAN 8-mers; in assay [2], 0.155 % of ANNNNAAN 8-mers.
Take AAAAAAAC: the binding signal is 0.0583 % of ANNNNAAN 8-mers with POU1 (OCT1 POU domain), 0.0593 % of ANNNNAAN 8-mers in the assay with POU2 (OCT2 POU domain), 0.0784 % of ANNNNAAN 8-mers in assay [1] and 0.0512 % of ANNNNAAN 8-mers in assay [2].
Take ACAAAAAC: the binding signal was 0.0488 % of ANNNNAAN 8-mers with POU1 (OCT1 POU domain), 0.0397 % of ANNNNAAN 8-mers with POU2 (OCT2 POU domain), 0.0706 % of ANNNNAAN 8-mers in assay [1] and 0.0405 % of ANNNNAAN 8-mers in assay [2].
On to ATCACAAT, for which the binding signal with POU1 (OCT1 POU domain) is 0.045 % of ANNNNAAN 8-mers; in the assay with POU2 (OCT2 POU domain) it was 0.0518 % of ANNNNAAN 8-mers; in assay [1], 0.039 % of ANNNNAAN 8-mers; in assay [2] it was 0.0487 % of ANNNNAAN 8-mers.
The corresponding values for AAGAAAAC are 0.0473 % of ANNNNAAN 8-mers, 0.0345 % of ANNNNAAN 8-mers, 0.0644 % of ANNNNAAN 8-mers and 0.0355 % of ANNNNAAN 8-mers.
For the sequence ATACTAAA, the binding signal in the assay with POU1 (OCT1 POU domain) was 0.0648 % of ANNNNAAN 8-mers; with POU2 (OCT2 POU domain), 0.0886 % of ANNNNAAN 8-mers; in assay [1], 0.0499 % of ANNNNAAN 8-mers; in assay [2] it was 0.0594 % of ANNNNAAN 8-mers.
Regarding AACGCAAA, the binding signal is 0.147 % of ANNNNAAN 8-mers with POU1 (OCT1 POU domain), 0.0978 % of ANNNNAAN 8-mers with POU2 (OCT2 POU domain), 0.266 % of ANNNNAAN 8-mers in assay [1] and 0.229 % of ANNNNAAN 8-mers in assay [2].
As for ACGGAAAC, the binding signal was 0.0198 % of ANNNNAAN 8-mers with POU1 (OCT1 POU domain), 0.019 % of ANNNNAAN 8-mers in the assay with POU2 (OCT2 POU domain), 0.0289 % of ANNNNAAN 8-mers in assay [1] and 0.0305 % of ANNNNAAN 8-mers in assay [2].
In the case of ATCCGAAA, the binding signal is 0.0305 % of ANNNNAAN 8-mers with POU1 (OCT1 POU domain), 0.0374 % of ANNNNAAN 8-mers with POU2 (OCT2 POU domain), 0.0308 % of ANNNNAAN 8-mers in assay [1] and 0.0338 % of ANNNNAAN 8-mers in assay [2].
Take AAGAAAAA: the binding signal was 0.0934 % of ANNNNAAN 8-mers in the assay with POU1 (OCT1 POU domain), 0.0921 % of ANNNNAAN 8-mers in the assay with POU2 (OCT2 POU domain), 0.105 % of ANNNNAAN 8-mers in assay [1] and 0.0669 % of ANNNNAAN 8-mers in assay [2].
With AACGAAAA, the binding signal is 0.0522 % of ANNNNAAN 8-mers with POU1 (OCT1 POU domain), 0.0529 % of ANNNNAAN 8-mers with POU2 (OCT2 POU domain), 0.0597 % of ANNNNAAN 8-mers in assay [1] and 0.0462 % of ANNNNAAN 8-mers in assay [2].
AGAAAAAG: the binding signal with POU1 (OCT1 POU domain) is 0.0534 % of ANNNNAAN 8-mers; with POU2 (OCT2 POU domain), 0.0581 % of ANNNNAAN 8-mers; in assay [1] it was 0.0468 % of ANNNNAAN 8-mers; in assay [2], 0.0421 % of ANNNNAAN 8-mers.
Take AGGAGAAC: the binding signal is 0.0275 % of ANNNNAAN 8-mers with POU1 (OCT1 POU domain), 0.0363 % of ANNNNAAN 8-mers with POU2 (OCT2 POU domain), 0.0261 % of ANNNNAAN 8-mers in assay [1] and 0.0149 % of ANNNNAAN 8-mers in assay [2].
Consider ATTCTAAA, for which the binding signal in the assay with POU1 (OCT1 POU domain) was 0.0946 % of ANNNNAAN 8-mers; in the assay with POU2 (OCT2 POU domain) it was 0.123 % of ANNNNAAN 8-mers; in assay [1], 0.0542 % of ANNNNAAN 8-mers; in assay [2], 0.0726 % of ANNNNAAN 8-mers.
As for AAAACAAC, the binding signal with POU1 (OCT1 POU domain) was 0.0362 % of ANNNNAAN 8-mers; in the assay with POU2 (OCT2 POU domain), 0.0345 % of ANNNNAAN 8-mers; in assay [1] it was 0.0609 % of ANNNNAAN 8-mers; in assay [2], 0.0462 % of ANNNNAAN 8-mers.
For the sequence ACGCGAAA, the binding signal in the assay with POU1 (OCT1 POU domain) was 0.0179 % of ANNNNAAN 8-mers; in the assay with POU2 (OCT2 POU domain) it was 0.0265 % of ANNNNAAN 8-mers; in assay [1], 0.0211 % of ANNNNAAN 8-mers; in assay [2], 0.0314 % of ANNNNAAN 8-mers.
Turning to ATTTGAAA, the binding signal with POU1 (OCT1 POU domain) is 0.142 % of ANNNNAAN 8-mers; with POU2 (OCT2 POU domain) it was 0.0995 % of ANNNNAAN 8-mers; in assay [1], 0.178 % of ANNNNAAN 8-mers; in assay [2] it was 0.0933 % of ANNNNAAN 8-mers.

The record behind these values is PMC10812921, “Transcriptional Coactivator BOB1 (OBF1, OCA-B) Modulates the Specificity of DNA Recognition by the POU-Domain Factors OCT1 and OCT2 in a Monomeric Configuration”.
